# Laboratory results from ChEMBL document CHEMBL4513216, “Probing the Open Global Health Chemical Diversity Library for Multistage-Active Starting Points for Next-Generation Antimalarials” (ACS Infect Dis, 2020).
# Among all 69,000 compounds or so, about 8,600 (12%) showed an effect of 50% or more. Shown is part of a subset that was picked to be rich in strong results.
# Tested on: Plasmodium berghei
# Experiment: Screen against P. berghei liver stage (PbLuc), transformed with Luciferase, at 10uM
# Type: functional, HepG2
# Conditions: tested at 10 uM
row,Structure (SMILES),INHIBITION [%]
1,CC1CCC(NCCNC(=O)c2cccs2)CC1 (stereo not drawn),5.11
2,CSC1(CNC(=O)N(C)Cc2ccc(Cl)s2)CCOCC1,19.1
3,COC[C@H]1CCC[C@]12CN(C(=O)NCc1ccccc1)CCO2,-1.58
4,CCNC(=O)[C@@H]1C[C@H](NC(=O)Cc2ccsc2)CN1Cc1ccc(C)o1,24.6
5,Cc1nc(C#N)c(N2CCC(c3nc(-c4ccccc4)no3)CC2)o1,57.6
6,CN(Cc1cccnc1)[C@@H]1CN(C(=O)NC2CC2)[C@@H]2CCCO[C@H]12,32.2
7,O=C(COCCOc1ccccc1)N1CCCC(n2ccnc2)C1 (stereo not drawn),15.6
8,c1cnn(CCCO[C@@H]2CC[C@H]3[C@H]2OCCN3CC2CCOCC2)c1,26.3
9,CC(C)c1ccc(S(=O)(=O)N2CCCC3(CCCN3S(C)(=O)=O)C2)cc1 (stereo not drawn),-3.33
10,N#Cc1ccc(C(=O)NCCCNc2ccc(C(F)(F)F)cn2)cc1,42.7
11,Cn1nccc1C(=O)N1Cc2cc(Cl)ccc2OC2(CCOCC2)C1,-0.902
12,CCN1C(=O)CCC12CCCN(Cc1nccs1)C2 (stereo not drawn),46.2
13,CCc1ncc(C(=O)N2CCCCC2Cn2cccn2)s1 (stereo not drawn),33.6
14,COCCn1ccc2c(NC(=O)c3n[nH]c4c3CCCC4)cccc21,14.8
15,COc1ccc(Nc2nc(N)c(C(C)=O)s2)cc1OC,27.5
16,Cc1cc(C)n(CCCN(C)C(=O)CN2CC3(CCNCC3)OC2=O)n1,25.8
17,CCc1ccc(C2COCCN2C(=O)Nc2cc(C)on2)o1 (stereo not drawn),-107
18,CC(C)Oc1ccc(C(=O)N2CCCSCC2CN(C)C)cc1 (stereo not drawn),36.6
19,Cn1nnnc1SCc1cc2c(cc1Cl)OCO2,25.2
20,O=C(NCCC(=O)N1CCCc2ccccc21)c1c(F)cccc1F,-57.4
21,CC(=O)N1C[C@H]2CCCN(Cc3ccc(C)o3)[C@H]2C1,-3.58
22,CCOC(=O)c1cnn(-c2cc(Oc3cccc(C)c3)ncn2)c1N,51.6

row,Structure (SMILES),INHIBITION [%]
1,CCCN1CCN(C(=O)c2cnccc2C)[C@H]2CS(=O)(=O)C[C@H]21,19.4
2,Cc1noc(C)c1CN1CC[C@H]2OCC[C@@H](C(=O)N3CCCO3)[C@@H]2C1,34.1
3,O=C1Cc2cc(NC(=O)N3CCCN(Cc4cccs4)CC3)ccc2N1,42.7
4,O=C(c1ccc(C2CCCO2)s1)N1CCOCC1 (stereo not drawn),-48.4
5,COC(=O)C1CCN(C(=O)Cn2ccc(-c3ccc(F)cc3)n2)CC1,-36.4
6,COc1ccsc1C(=O)N1CCCN(Cc2cscn2)CC1,-51.5
7,CCc1noc(CN2CCN(C(=O)c3ccccc3F)CC2)n1,43.3
8,O=C(c1cccnc1N1CCOC(c2ccc(F)cc2)C1)N1CCCC1 (stereo not drawn),45.1
9,O[C@@H]1CN(Cc2cccnc2)C[C@H]1Oc1ccccc1,26.8
10,CC(C)(C)OC(=O)N[C@@H]1C[C@@H](O)CN(C(=O)c2cccc(F)c2)C[C@H]1O,4.41
11,N#Cc1ccc(F)c(CN2CCCCC2Cn2cccn2)c1 (stereo not drawn),-36.1
12,Cn1cc(CN2CCCC(n3c(=O)oc4ccccc43)C2)cn1 (stereo not drawn),2.14
13,COC(=O)c1cc(C2CC2)nc2c(Cl)cnn12,20.9
14,COCCOC1CCN(C(C(=O)O)c2ccc3c(c2)OCO3)CC1 (stereo not drawn),14.9
15,CNC(=O)C1(Cc2cc(C(C)C)no2)CCN(Cc2ccccn2)C1 (stereo not drawn),11.9
16,COC(=O)NCC(=O)N1CCC(c2cc3ccccc3[nH]2)CC1,62.9
17,O=C1CCCC2=Nc3nonc3NC(c3ccccc3F)C12 (stereo not drawn),12.3
18,OCCOc1ccc(NCc2cccc3[nH]ccc23)cn1,68.2
19,CC(C)CNc1nnc(SC(C(=O)NCc2cccnc2)C(C)C)s1 (stereo not drawn),-11.3
20,COc1ncccc1NC(=O)N1CCOCC1C (stereo not drawn),45.4
21,Fc1cnc(N2CC[C@@H]3O[C@@H](COCc4ccccn4)CC[C@@H]32)nc1,18.5
22,CCCc1nc(C(=O)N(C)Cc2cc(CC)no2)cs1,-59.5

row,Structure (SMILES),INHIBITION [%]
1,CC(=O)NCCNC(=O)N(C)Cc1ccc2c(c1)OCCO2,56.6
2,Cc1cc(N2CCCC2c2cc(Nc3cnccn3)nc(C)n2)ncn1 (stereo not drawn),-50.2
3,CC(=O)N1CCCN(C(=O)NCc2ccccn2)CC1,53.3
4,COc1ccc(CN2CCC3(CC2)CCN(CC(C)C)C3=O)cc1,13.2
5,c1ccc2nc(N3CCCC(Cn4cncn4)C3)cnc2c1 (stereo not drawn),-2.55
6,CCC(C)NC(=O)CCNC(=O)Nc1ccc(-n2cncn2)c(F)c1 (stereo not drawn),22.69
7,CC(C)Cc1ncc2c(n1)CN(C(=O)Cn1c(=O)oc3ccccc31)C2,54.5
8,Cc1noc2nc(C3CCN(CC4CCCCC4)CC3)cc(C(F)F)c12,59
9,CO[C@H]1CN(C(=O)c2ccc[nH]2)[C@@H]2COC[C@H]12,-29
10,CC(C)c1nn(C)c(N2CCOCC2)c1CNC(C)c1ccccn1 (stereo not drawn),23.7
11,COc1ccc(CCCC(=O)N2C[C@H](C3CC3)[C@@H](N(C)C)C2)cc1,6.28
12,O=C(NCC1CCCO1)N1CCN(Cc2ccc3c(c2)CCO3)CC1 (stereo not drawn),-21.5
13,CN(C)CCN1CCOCC2(CCCN(C(=O)c3ccoc3)C2)C1 (stereo not drawn),30.3
14,CCC(NC(=O)C1CCN(S(C)(=O)=O)CC1)c1ccc(C)cc1 (stereo not drawn),33
15,CC(C(N)=O)N1CCc2onc(-c3cccc(F)c3)c2C1 (stereo not drawn),18.2
16,O=C(c1ccnc(-n2cnnc2)c1)N1CCCC2(CCOC2)C1 (stereo not drawn),39.4
17,Cc1cc(CN2C[C@@H]3CCCO[C@@H]3[C@H](N(C)C(C)C)C2)no1,71.6
18,Cc1nc(CN2CCCN(C(=O)c3ccn(C)c(=O)c3)CC2)cs1,-12.2
19,CC(C)NC(=O)C1(CC2CC(c3ccc(F)cc3)=NO2)CCNCC1 (stereo not drawn),65.7
20,OCCN(Cc1ccncc1)CC1(c2ccc(Cl)cc2)CCCC1,18.3
21,CO[C@H]1CO[C@@]2(CCCN(S(=O)(=O)c3ccccc3)C2)C1,42.7
22,Cc1cc2[nH]c(O)nc2cc1NCc1ccc(F)cc1,-5.64

row,Structure (SMILES),INHIBITION [%]
1,N#Cc1c(-c2ccccc2)csc1N,49.7
2,CNC(=O)NC(=O)CCN1CCN(c2nccs2)CC1,11.9
3,CCC[C@@H]1CN(c2ncnc3ccsc23)C[C@H]1NS(C)(=O)=O,-3.58
4,c1cc(CN2CC[C@@H]3CN(c4cncnc4)C[C@@H]3C2)ccn1,27.6
5,Cc1[nH]/c(=N\C(=O)c2csc(NC3CCCC3)n2)sc1C,83.8
6,CC(C)(C#N)c1ccccc1CN1CCC(N2CCCC2=O)CC1,57.7
7,COCC(=O)N1CCO[C@]2(CCC[C@H]2COC)C1,62.9
8,CC(C)[C@@H]1CN(C(=O)C2(c3ccccc3)CCN(C)CC2)C[C@H]1C(=O)O,64
9,O=C(c1cnccn1)N1CCCC2(CCN(c3ccccn3)C2)C1 (stereo not drawn),-16.1
10,CCCN1CCN(C(=O)c2scnc2C)CC1,11.1
11,CCOC[C@]12COC[C@H]1CN(Cc1cccc(OC)c1)C2,56.7
12,Cc1ccc(C(=O)NCCC2CN(c3cnn(C)c(=O)c3)CCO2)s1 (stereo not drawn),24.7
13,CCN(CC1CN(Cc2ncc[nH]2)CCO1)c1cccnn1 (stereo not drawn),11.1
14,Cc1cnn(CC2CCCN2Cc2nc(N)c3ccccc3n2)c1 (stereo not drawn),31.2
15,Cc1ccc(OCC(O)CN2CCC(Cn3cccn3)CC2)cc1 (stereo not drawn),28.5
16,COCC1N(C(=O)Nc2ccccc2)C2CCC1(O)CC2 (stereo not drawn),8.61
17,Cc1cc(N(C)C)nc(C2(C)CCNCC2)n1,-5.8
18,CCN(CC)Cc1ccc(C(=O)N2CCN(CC(C)O)CC2)o1 (stereo not drawn),21.5
19,O=C(N[C@@H]1CN(Cc2ccoc2)C[C@@H]2CCCO[C@@H]21)C1CCC1,72
20,Cc1nc(CN(C)C2CCN(Cc3nc4ccccc4s3)C2)no1 (stereo not drawn),60
21,CCn1ncc(CN(C)C(=O)c2cc(C(F)(F)F)n(C)n2)c1C,1.86
22,CC(NC(=O)NCc1ccccn1)c1cccs1 (stereo not drawn),-5.26

row,Structure (SMILES),INHIBITION [%]
1,O=C(NCCNC(=O)c1scnc1Cl)c1ccccc1,30.3
2,COc1cc(CNCC(O)c2ccc(F)cc2F)cc2c1OCO2 (stereo not drawn),0.914
3,CC(C)N1CCC2(CC1)C[C@@H](O)[C@H](c1ccccc1)NC2=O,40
4,c1ncn(Cc2cn3c(n2)CN(CC2CCCCC2)CC3)n1,-10.3
5,CCC(Nc1cccc(OC)c1)C(=O)NCc1nc(C)cc(=O)[nH]1 (stereo not drawn),36.4
6,COc1cc(CNCC(O)c2ccccc2)cc2c1OCO2 (stereo not drawn),-54.6
7,Cc1cc(NCCO)nc(N2CCC(Cc3ccccc3)CC2)c1C#N,29.1
8,Cc1cc2c(=O)n3c(nc2s1)CCN(C(=O)c1sc(C)nc1C)CC3,80.9
9,CN1CCN(Cc2ccncc2)C(=O)C12CCN(Cc1ccsc1)CC2,1.34
10,NS(=O)(=O)CCNC(=O)c1nnn(-c2ccc(F)cc2)c1C1CC1,36.8
11,Cn1cnc2c1CCN(Cc1csc(C3CCCCC3)n1)C2,33.3
12,O=C(O)C1CN(Cc2cccc(-c3ccccn3)c2)CCO1 (stereo not drawn),-1.45
13,CN1CCCC(C(=O)N2CCC(Oc3ccc(C#N)cn3)CC2)C1 (stereo not drawn),74.4
14,O=C(c1cc[nH]n1)N1CCC(F)(F)C2(CCN(c3ccccn3)C2)C1 (stereo not drawn),37.8
15,Cc1ncc(CNC(=O)NCC(C)Oc2ccccc2F)s1 (stereo not drawn),-47.3
16,COCc1noc(CN2CCCCC2CCc2cccs2)n1 (stereo not drawn),51.2
17,N[C@@H]1c2ccccc2C2(CCN(c3cccc(C(F)(F)F)n3)CC2)[C@H]1O,88
18,CNCC[C@H]1CC(C)(C)Oc2ccc(C)cc21,53
19,CC1CN(C)CCN1C(=O)c1ccn(-c2ccc(F)cc2)n1 (stereo not drawn),56.6
20,c1cnc(-c2nc(CN3CCOC(Cn4cncn4)C3)cs2)nc1 (stereo not drawn),88.1
